Only a selection was taken, and hits are over-represented in it overall.
nsP2pro primary – CHIKV nsP2 protease inhibition, primary qHTS | Q8JUX6 | FRET peptide cleavage, nsP2pro, fluorescence 1 h | Potency, µM (top dose mostly 24.9 µM), without a hit: at the top dose activity change, negative = inhibition, actives largely listed as inhibitors | 31,000 tested, 1.1% active | AID 1964107; further: nearly all actives have a fitted effect of over 60% in size
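Recombinant nsP2pro (150 nM) was preincubated with compound 15 min at room temperature in 10 mM Tris-HCl pH 8.0, 0.01% Tween 20. Peptide 2 FRET substrate (2.5 uM) was then added and fluorescence read after 1 h. Seven-point series, up to 25 uM.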
CHIKV nsP2 cell – inhibits CHIKV nsP2 protease in cells; shares compounds with nsP2pro primary; cell-based CHIKV nsP2 protease reporter assay; Potency, µM (doses to about 51.1 µM), without a hit: at the top dose activity change, negative = inhibition, usual class: inhibitors; 450 tested, 10% active; further: nearly all actives have a fitted effect of over 70% in size
CHIKV NSP2 FL – selectivity test for CHIKV nsP2 protease inhibitors: full-length NSP2; AID 1964101; Full-length CHIKV NSP2 protease enzymatic counterscreen; Potency, µM (doses to about 50.7 µM), for the others: at the highest dose activity change, negative = inhibition, hits mostly inhibitors; shares compounds with nsP2pro primary; 410 tested, 39% active; further: nearly all actives have a fitted effect of over 65% in size
Furin counterscr – human furin inhibition, counterscreen for nsP2pro inhibitors | Potency, µM (top dose mostly 50.6 µM), for inactives: at the highest dose activity change, negative = inhibition, actives largely listed as inhibitors | shares compounds with nsP2pro primary | Recombinant human furin enzymatic counterscreen, fluorogenic substrate | 410 tested, 6% active
NS23 peptide cs – nsP2pro inhibition on native NS2/3 peptide substrate; AID 1964103; shares compounds with nsP2pro primary; 410 tested, 34% active; Purified CHIKV nsP2 protease, endogenous NS2/3 peptide cleavage; Potency, µM (series often up to 51 µM), for inactives: at the top dose activity change, negative = inhibition, actives largely listed as inhibitors; further: nearly all actives have a fitted effect of over 55% in size
Papain counter – papain protease inhibition, counterscreen for nsP2pro inhibitors; shares compounds with nsP2pro primary; purified papain protease activity, enzymatic inhibition; Potency, µM (top dose mostly 51 µM), for the others: top-dose activity change, negative = inhibition, actives largely listed as inhibitors; 410 tested, 5% active; AID 1964104
Target sequence (P00784 whole entry, looked up): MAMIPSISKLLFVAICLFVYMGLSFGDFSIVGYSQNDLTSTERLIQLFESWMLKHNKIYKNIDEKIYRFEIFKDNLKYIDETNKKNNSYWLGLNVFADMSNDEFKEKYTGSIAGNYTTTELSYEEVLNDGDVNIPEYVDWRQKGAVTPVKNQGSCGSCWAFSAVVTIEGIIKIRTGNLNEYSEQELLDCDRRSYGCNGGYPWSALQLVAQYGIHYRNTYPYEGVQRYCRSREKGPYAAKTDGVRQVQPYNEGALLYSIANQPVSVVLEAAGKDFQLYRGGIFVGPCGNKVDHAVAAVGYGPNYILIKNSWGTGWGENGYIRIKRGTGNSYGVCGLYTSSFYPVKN
nsP2pro confirm – CHIKV nsP2 protease inhibition, confirmatory qHTS; shares compounds with nsP2pro primary; CHIKV nsP2 protease enzymatic activity, qHTS; Potency, µM (top dose mostly 25.5 µM), for inactives: at the highest dose activity change, negative = inhibition, most hits filed as inhibitors; 410 tested, 43% active; further: nearly all actives have a fitted effect of over 75% in size
HCV NS3 counter – inhibits HCV NS3/4A protease in an nsP2pro selectivity counterscreen. Potency, µM (titrated, usually from 50.9 µM), hits mostly inhibitors. HCV NS3/4A protease biochemical counterscreen. shares compounds with nsP2pro primary. 410 tested, 20% active; further: nearly all actives have a fitted effect of over 55% in size
The depositor's hits bear a star; i = inactive; ? = inconclusive; [ ] = dose if it differs, or a comment. The call rests on the fitted dose curve. On the % scale 0 is the no-effect control and ±100 the full control effect; potency means the concentration at half of the fitted maximal effect.

SMILES | nsP2pro primary | others
NC(=O)[C@H](Cc1ccc(O)cc1)NC(=O)[C@@]1(O)C[C@@H](O)[C@H](O)[C@@H](NC(=O)c2ccc(F)c(Cl)c2)C1 | 4.2%
C#CCCC(=O)Nc1sc2c(c1-c1nc3ccccc3s1)CCN(C(C)C)C2 | i
COC(=O)[C@H](O)[C@H]1C(C)(C)[C@H](OC(C)=O)[C@@]2(O)C(=O)[C@]1(C)C1CC[C@]3(C)C(CC(=O)O[C@H]3c3ccoc3)[C@]13O[C@@H]32 (stereo partly drawn) | ? | CHIKV nsP2 cell=-0.4%[17.6 µM];CHIKV NSP2 FL=?;Furin counterscr=-4.1%[17.3 µM];NS23 peptide cs=3.7%[17.2 µM];Papain counter=-7.9%[17.2 µM];nsP2pro confirm=-13.8%[8.62 µM];HCV NS3 counter=?
C[C@]12CCC(=O)C=C1CC[C@@H]1[C@@H]2[C@@H](O)C[C@@]2(C)[C@H]1CC[C@]2(O)C(=O)COC(=O)CCC(=O)O | -4.2%
COc1cc(Cl)ccc1OC(=O)c1cn(-c2ccccc2OC)c(=O)c2ccccc12 | -32.5%
O=C(NCCc1ccc(Cl)cc1)C1(c2cccs2)CCOCC1 | -11.8%
O=C(Nc1cccc(C(F)(F)F)c1)[C@@H]1CCCN1c1ccnc2ccnn12 | i
CCn1cnnc1-c1nn(C)c2c1CN(C(=O)CCCc1nc3ccccc3s1)CC2 | 4.3%
CCCC1CCCCN1 (stereo not drawn) | 6.3%
Cc1ccc(C(=O)NCC(=O)OCc2cc(=O)n3c(C)csc3n2)cc1 | -17.2%
CC(C)(C)c1cc(-c2cc(-c3ccc(C(=O)O)cc3)ccc2OCCO)ccc1N1CCCC1 | 64.6%
O=S(=O)(Nc1nc(-c2ccccc2C(F)(F)F)nc2ccccc12)c1ccc(-c2cccnc2)cc1 | i
COc1ccc(-c2nn(-c3ccccc3)cc2C(=O)Nc2ccccc2OC)cc1 | -19.9%
COc1ccc(CNC(=O)Cc2coc3ccc(C)cc23)cc1 | -13.4%
CC(=O)N1c2ccc(S(=O)(=O)Nc3ccc(C)c(C)c3)cc2CC1C (stereo not drawn) | 3.8%
COc1ccc([N+](=O)[O-])c(S(=O)(=O)c2ccc(Cl)cc2)n1 | 6.31µM* | CHIKV nsP2 cell=2.06µM*;CHIKV NSP2 FL=23.1µM*;Furin counterscr=-1.2%;NS23 peptide cs=5.8µM*;Papain counter=-10.5%;nsP2pro confirm=-97.8%;HCV NS3 counter=i
COCCC1(NC(=O)c2ccccc2)CCN(C(=O)c2ocnc2C)CC1 | 3.5%
CCC(=O)NC(c1ccc(C)cc1)c1cc([N+](=O)[O-])c2cccnc2c1O (stereo not drawn) | i
CN(C)C(=O)N1CCN(c2ccc(Cl)nn2)C(=O)C1 | -20.5%[39.2 µM]
CC1(COc2ccc3c(c2)ncn3-c2ccc3cccc(N4CCC(N)CC4)c3n2)COC1 | 61.6%
OCCN1CCN(C(c2ccc(Cl)cc2Cl)c2sc3nc(-c4ccco4)nn3c2O)CC1 (stereo not drawn) | -0.2%
Cc1ccc(N2CCN(C(=O)c3ccc4c(Cl)c5c(nc4c3)CCCC5)CC2)c(C)c1 | -18.3%
Cc1cc(C(=O)N2CC(N(C(=O)NC(C)C)C3CCOCC3)C2)nn1C | i
Cn1ccc(C(=O)NCc2nnc3n2C(C(=O)NCC2CC2)CC3)n1 (stereo not drawn) | 7.94µM* | CHIKV nsP2 cell=9.7%;CHIKV NSP2 FL=?;Furin counterscr=-5.6%;NS23 peptide cs=?;Papain counter=2.9%;nsP2pro confirm=?;HCV NS3 counter=11.4µM*
